Measured values as given in PubChem BioAssay (Tox21).
Results filed as inconclusive are left out. Active and inactive are the calls of the source. Calls follow the shape of the dose curve; as a rule, active = well fitted inhibition curve with a large enough effect in the repeat runs; inconclusive = weak or mixed curves, or effect the other way; inactive = no such curve, though single readings can be large or run the other way.

molecular target: Nuclear receptor subfamily 1 group I member 3 (Homo sapiens) (UniProt Q14994); test: qHTS assay to identify small molecule antagonists of the constitutive androstane receptor (CAR) signaling pathway (AID 1224838); conditions: HepG2-CYP2B6-hCAR luciferase, CITCO-stimulated, 24 h; series mostly up to 92.4 µM; activity, negative = inhibition: at the top concentration;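 also: HepG2 cells stably expressing hCAR with CYP2B6 luciferase reporter stimulated by CITCO; nearly all actives have a fitted effect of over 40% in size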
Sequence (Q14994 whole entry, looked up): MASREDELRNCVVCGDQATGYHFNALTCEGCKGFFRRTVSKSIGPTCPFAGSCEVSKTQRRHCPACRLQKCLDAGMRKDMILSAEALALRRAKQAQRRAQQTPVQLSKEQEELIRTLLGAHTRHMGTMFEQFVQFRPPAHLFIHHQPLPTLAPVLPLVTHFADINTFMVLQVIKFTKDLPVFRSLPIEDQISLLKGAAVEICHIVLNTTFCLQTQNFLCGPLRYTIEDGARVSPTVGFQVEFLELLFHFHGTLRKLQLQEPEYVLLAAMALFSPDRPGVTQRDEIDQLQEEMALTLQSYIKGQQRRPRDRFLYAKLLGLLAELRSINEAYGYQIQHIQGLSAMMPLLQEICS
Description: U.S. Tox21 Program National Center for Advancing Translational Sciences [NCATS] NIH Chemical Genomics Center [NCGC] U.S. Environmental Protection Agency [EPA] National Institutes of Environmental Health Sciences [NIEHS] National Toxicology Program [NTP] U.S. Food and Drug Administration [FDA] Tox21 Assay Overview: The constitutive androstane receptor (CAR) is a nuclear receptor which regulates multiple drug metabolizing enzymes (DMEs) and transporters. Activating CAR will generally increase the transcription and subsequent translation of CYP2B6 and CYP3A4. These two DMEs represent about 50% of the drug metabolizing potential in the body. When CAR is deactivated, the metabolizing potential in the body will decrease, subsequently increasing the toxicity in the body or lowering the therapeutic potential of a pro-drug. Recently, there have also been studies performed indicating CARs role in energy metabolism and cancer therapy. Therefore, inhibiting CARs activity could have a potential effect on diabetes and cancer. Identifying environmental toxins and compounds which modulate CAR, through the use of the Tox21 10K compound collection, will be an important step in determining the toxicity and potential therapeutic effects these factors will have on the human body.
Tox21 Assay Protocol Summary: A double-stable (hCAR and CYP2B6-2.2kb) transfected cell line, derived from human hepatoma (HepG2) cells, was utilized for the duration of the quantitative high-throughput screens. The HepG2-CYP2B6-hCAR cells suspended in DMEM culture medium supplemented with 10% FBS, 5 ug/mL blasticidin, 0.5 mg/mL geneticin, 100 U/mL penicillin and 100 ug/mL streptomycin were dispensed at 2500 cells/4 uL/well in 1536-well white solid bottom plates using a Multidrop Combi. After the assay plates were incubated at 37 C/5% CO2 for 4 hrs, 23 nL of compounds at 15 concentrations (from 5-48 columns) or positive control (from 1 to 4 columns) were transferred to the assay plates using a Pintool station. One uL of CITCO, was added using a Flying Reagent Dispenser to generate a final concentration of 50 nM CITCO inside each well. After a 24 hr incubation period at 37 C/5% CO2, four uL of ONE-Glo reagent was added into the assay plates using a Flying Reagent Dispenser. After a 30 min incubation period at room temperature, the luminescence intensity in the assay plates was measured using a ViewLux plate reader.
% is scaled to controls: 0 for no effect and ±100 for the full control effect; potency is read from the fitted curve at half-maximal effect.

Structure (SMILES) | activity, negative = inhibition | Potency
CN(C)c1ccc(N=NS(=O)(=O)O)cc1 | 32% (inactive) | 
O=C(c1ccccc1)c1cc(Cl)ccc1O | 55.7% (inactive) | 
CCOC(=O)N1CCC(=C2c3ccc(Cl)cc3CCc3cccnc32)CC1 |  | inactive
CC(=O)c1ccccc1N | 0.158% (inactive) | 
CN(C)c1ccc(N=Nc2ccccc2C(=O)O)cc1 | 66.5% (inactive) | 
CO[Si](CCC1CCC2OC2C1)(OC)OC (stereo not given) | 3.98% (inactive) | 
CCCCCCCCC(C)=O | 5.58% (inactive) | 
NC(=O)c1ccccc1N | 22.7% (inactive) | 
OCCN1CN(CCO)CN(CCO)C1 | 13.8% (inactive) | 
O=C=NCc1cccc(CN=C=O)c1 | -4.42% [at 19 µM] (inactive) | 
C#CC(O)CCC (stereo not given) | 7.38% (inactive) | 
CC(C)CCOCCC(C)C | -4.04% (inactive) | 
Clc1ccc(C(c2ccccc2Cl)C(Cl)Cl)cc1 (stereo not given) |  | inactive
CC(=O)O[C@@H]1C[C@@H]2CC[C@@]1(C)C2(C)C | 6.85% (inactive) | 
CO[Si](CCCNCCNCCN)(OC)OC | -6.79% (inactive) | 
CCCCCCCCCC(=O)N(C)C | 60.9% (inactive) | 
C[C@@H]1CC[C@H]2C(C)(C)[C@H]3C[C@@]12CC[C@@]3(C)O | 14.4% (inactive) | 
CCCC(C)CCC(C)=O (stereo not given) | -1.55% (inactive) | 
O=C1OC(OC(=O)c2cccnc2Nc2cccc(C(F)(F)F)c2)c2ccccc21 (stereo not given) | 17.3% [at 42.5 µM] (inactive) | 
C1CC(COCC2CO2)CCC1COCC1CO1 (stereo not given) | -20.6% (inactive) | 

Structure (SMILES) | activity, negative = inhibition | Potency
CCN1CCN(c2cc(-c3ccc(F)cc3)c3c(n2)CCCCCC3)CC1 | 16.5% [at 19 µM] (inactive) | 
CCc1cccc(CC)c1NC(=O)C(=O)O | 3.18% (inactive) | 
CC(C)(c1cc(Br)c(OCCO)c(Br)c1)c1cc(Br)c(OCCO)c(Br)c1 | 51.7% (inactive) | 
CC(O)C#CC(C)O (stereo not given) |  | 48.1 µM (active)
CCCC(=O)OCC(COC(=O)CCC)OC(=O)CCC | -7.47% (inactive) | 
N[C@@H](CSSC[C@H](N)C(=O)O)C(=O)O | -10.8% [at 0.349 µM] (inactive) | 
C=CC(=C)CCC=C(C)C |  | 61.1 µM (active)
Cc1ccc(-n2[nH]c(C)c(N=Nc3cccc(-c4cccc(C(=O)O)c4)c3O)c2=O)cc1C | 2.23% [at 42.5 µM] (inactive) | 
CO[C@H]1C=CO[C@@]2(C)Oc3c(C)c(O)c4c(O)c(cc(O)c4c3C2=O)NC(=O)/C(C)=C\C=C/[C@H](C)[C@H](O)[C@@H](C)[C@@H](O)[C@@H](C)[C@H](OC(C)=O)[C@@H]1C | -7.3% (inactive) | 
CC1(C)COCN1 | -10.3% (inactive) | 
CC(C)=C1CC[C@@H](C)CC1=O | -16.1% (inactive) | 
C=CC(=O)OCCN(CC)CC | 6.94% (inactive) | 
CCCCCCCC/C=C\CCCCCCCC(=O)OCCOC(=O)CCCCCCC/C=C\CCCCCCCC | 6.89% (inactive) | 
Cc1cncc(C)c1 | 16.5% (inactive) | 
CN1[C@@H]2CC[C@H]1CC(OC(=O)C(CO)c1ccccc1)C2 (stereo not given in full) |  | inactive
CN1CN(C)CN(C)C1 | -10.7% (inactive) | 
COc1ccc(-n2nc(CCC(=O)N(C)O)cc2-c2ccc(Cl)cc2)cc1 | 89.4% [at 42.5 µM] (inactive) | 
COC(=O)NCCC[Si](OC)(OC)OC | -6.84% (inactive) | 
CCCC(CC)CCCCCCCN (stereo not given) | 4.82% (inactive) | 
Nc1ncnc2c1ncn2[C@@H]1O[C@H](COP(=O)(O)O)[C@@H](O)[C@H]1O | -7.59% [at 42.5 µM] (inactive) | 
